Assay results: ChEMBL document CHEMBL4513216, “Probing the Open Global Health Chemical Diversity Library for Multistage-Active Starting Points for Next-Generation Antimalarials” (ACS Infect Dis, 2020)
Out of some 65,000 compounds screened, about 2,100 (3.2%) showed an effect of 50% or more. The median lay at about -52%. Only a selection was taken, and strong results are over-represented in it overall.

Tested on: Plasmodium falciparum
Experiment: Screen against P. falciparum Asexual Blood Stage (ABS), at 5uM
Type: functional, Dd2
Details: tested at 5 uM

| SMILES | INHIBITION [%] |
| --- | --- |
| Cn1cc(C2CCCN2CCCn2c(=O)oc3ccccc32)cn1 (stereo not drawn) | 8.65 |
| O=C(NCC(O)COc1ccccc1)Nc1nncs1 (stereo not drawn) | -50.2 |
| CCOC(=O)N1CC(=O)N(Cc2ccc(OC)cc2)CC(O)C1 (stereo not drawn) | -109 |
| O=C([C@@H]1Cc2[nH]cnc2CN1C(=O)NC1CCCCC1)N1CCCC1 | -56.1 |
| CN1CCCC(c2nccnc2-c2cccc(Cl)c2)C1 (stereo not drawn) | 45.1 |
| CCc1noc(C2CCCCN2C(=O)c2nnc3ccccc3n2)n1 (stereo not drawn) | 65.5 |
| CO[C@H]1CCN(Cc2ccoc2)C[C@@H]1Cc1ccccc1 | 67.3 |
| Cc1cccc(C(CNC(=O)NCc2cc[nH]n2)N2CCOCC2)c1 (stereo not drawn) | 53 |
| CN1CCN(C(CNC(=O)c2ccc(Cl)cc2F)c2cccs2)CC1 (stereo not drawn) | 53.9 |
| COc1ccc(F)c(CN2CC(=O)N(c3ccccc3C)CC2C)c1 (stereo not drawn) | 9.59 |
| CCN(C)C(=O)CCN(C)Cc1cnc(C)s1 | -125 |
| N[C@H]1CN(C(=O)c2cnc3cc(Cl)ccc3c2O)C[C@@H]1C1CC1 | -22.9 |
| Cc1cc(CNc2ccccc2Cl)no1 | 40.4 |
| CN(C)CC1CSCCCN1C(=O)c1ccc(-n2cccc2)cc1 (stereo not drawn) | 63 |
| Cc1nc2cc(CNC(=O)C3CC(=O)N(C4CCCC4)C3)ccc2n1C (stereo not drawn) | -135 |
| CC(O)CN1CCC(CNCc2cccc(C(N)=O)c2)CC1 (stereo not drawn) | -73.1 |
| Cc1nc(CNCC2CN(C)CCO2)cs1 (stereo not drawn) | -102 |
| CN1CCC(N(C)C[C@H]2CC[C@@H](Cc3cccc(CO)c3)O2)CC1 | -125 |
| COc1ccc(C(C)NCc2ccc(OC)c(OC)c2OC)cc1F (stereo not drawn) | 36 |
| CN(C)c1nc(N)nc(CN2CCCC(c3ccccc3)CC2)n1 (stereo not drawn) | 54 |
| Cc1cnn(CCC(=O)N2CCN(C(=O)C(C)C)[C@@H]3CS(=O)(=O)C[C@@H]32)c1 | -87.4 |
| CC(C)C(=O)NCCC(=O)N1CCN(c2ccccn2)CC1 | -172 |

| SMILES | INHIBITION [%] |
| --- | --- |
| C=Cn1ncc(CN2C[C@@H]3C[C@@H](O)CN3C[C@@H]2Cc2ccccc2)c1C | -7.65 |
| COC(=O)c1cccn1C1CCN(Cc2ccccc2)CC1 | -122 |
| Fc1ccc(CNCC2Cn3nncc3CO2)cc1 (stereo not drawn) | -21.1 |
| O=C(COc1ccc2c(c1)CCC2)NS(=O)(=O)c1cccnc1 | 51.8 |
| Cc1noc(C2CCCN2C(=O)C2CCC2)n1 (stereo not drawn) | -24 |
| CN1CC2(CCN(c3nc(N)nc4c3CCNC4)CC2)OC1=O | -71.4 |
| c1cc(CNCc2ccnc(N3CCOCC3)c2)c2c(c1)OCO2 | -31.4 |
| Cc1cccc(C)c1Oc1ncccc1CNC(=O)C1(C)CCCNC1 (stereo not drawn) | 56.1 |
| COc1cc2c(c(OC)c1OC)CCN(CCn1cncn1)CC2 | -167 |
| Cn1cncc1CN1CCCC1c1cncc(Oc2ccc(F)cc2)n1 (stereo not drawn) | -32.7 |
| Cn1cc(N2C(=O)CC[C@@H]3[C@H]2CCN3C(=O)c2cscn2)cn1 | -22.8 |
| N#CCCn1nc(C(F)(F)F)c2c1CCC2 | -74.2 |
| O=C1N[C@@H]2CCN(C(=O)C3CC3)[C@@H]2C(=O)N1c1ccc(F)cc1 | -99.9 |
| COc1cc(C(=O)N2CCCC(n3ccnc3)C2)cc2c1OCCO2 (stereo not drawn) | -16.1 |
| CN(C)C(=O)N1CC2(CCNCC2)c2cc(F)ccc21 | -81.2 |
| Cc1nc(C)c(C(=O)N2Cc3ccccc3OCC2CN(C)C)o1 (stereo not drawn) | -21.9 |
| Cc1cc(C)c(C(=O)NC(CN2CCCC2)c2ccccc2)c(=O)[nH]1 (stereo not drawn) | -88.9 |
| COc1ccc(S(=O)(=O)N2C[C@@H]3CN(C)CCO[C@@H]3C2)cc1 | 60.2 |
| CC(C)c1nsc(N2CCCOCC2)n1 | -47.6 |
| COc1ccc(S(=O)(=O)N2C[C@H](OC)[C@]3(CCCO3)C2)cc1 | -98.4 |
| OC1(CNCc2csc(-c3ncccn3)n2)CCCNC1 (stereo not drawn) | -26.6 |
| Cc1cnn(C2CN(CC(=O)NCCCc3ccccc3)C2)c1 | -108 |

| SMILES | INHIBITION [%] |
| --- | --- |
| COc1cccc(CN2CCCCC2c2n[nH]cc2-c2cc(C)no2)c1 (stereo not drawn) | 35.3 |
| CNC(=O)c1cn[nH]c1C1(C)CCCN(Cc2ccccc2OC)C1 (stereo not drawn) | 31.1 |
| Cc1nn(C)c2nc(N3CCNC(=O)C3Cc3ccccc3)sc12 (stereo not drawn) | -81.9 |
| Nc1cc(-c2c[nH]nc2C2CCCCN2C(=O)C2CCCC2)ccn1 (stereo not drawn) | -12.7 |
| O=C(C1CCC1)N1C[C@@H]2CN(Cc3ccncc3)C(=O)[C@@H]2C1 | -74.3 |
| Cc1ccc(CNCC2Cn3nnc(-c4cnn(C)c4)c3CO2)o1 (stereo not drawn) | -32.4 |
| O=C(c1cc(=O)n(-c2ccccc2)[nH]1)N1CCCC(c2ccn[nH]2)C1 (stereo not drawn) | -22.8 |
| COC1CCN(CCNc2ncc(Br)cc2C)CC1 | 60.6 |
| COc1ccc2ccccc2c1CNCC1CCS(=O)(=O)C1 (stereo not drawn) | 67.4 |
| CN1CCN(CCNC(=O)C(OC2CCCC2)c2ccccc2)CC1 (stereo not drawn) | 39.2 |
| CC(=O)NCC(=O)Nc1cc(C)n(-c2ccc(Cl)cc2Cl)n1 | -97 |
| CCc1nnc2n1CC(CNCC1CCCC1)CC2 (stereo not drawn) | -108 |
| CC(=O)N1CCC(c2nc3ccc(-c4cccc(F)c4)cn3n2)CC1 | -83.5 |
| CN(C)S(=O)(=O)NC1CCCc2c1cnn2-c1ccc(C(C)(C)C)cc1 (stereo not drawn) | -174 |
| Cc1nc(CN(C)C2CCN(CCC(=O)N3CCOCC3)C2)no1 (stereo not drawn) | -30.8 |
| O=c1oc(-c2cccs2)nn1CC(O)c1ccc2c(c1)CCC2 (stereo not drawn) | -20 |
| CCNC(=O)[C@@H]1C[C@H](N)CN1c1cc(CC)nc(N(C)C)n1 | -67.6 |
| Cc1cc(C)n(CC2CN(Cc3cnc(C)s3)CCO2)n1 (stereo not drawn) | 53.2 |
| CCOCc1nn(CC2CC2)c2c1CN(Cc1cccs1)CC2 | -70.5 |
| Cc1ccc(CNCC2CCN(CC(O)c3ccccc3)CC2)o1 (stereo not drawn) | 62.5 |
| CN1CCOC(CNCc2ccc(OCc3ccccn3)cc2)C1 (stereo not drawn) | -15.8 |
| CCS(=O)(=O)CC(=O)NCC1(c2c(F)cccc2F)CCCC1 | -90.7 |

| SMILES | INHIBITION [%] |
| --- | --- |
| CCN(C)S(=O)(=O)NCC1CCN(Cc2ccccc2C)CC1 | 11.6 |
| COCCNC(=O)c1cc(C(C)C)nc(N2CCCCC2)n1 | -39.9 |
| COCCN(C)C(=O)c1nc2c(s1)CCCN2c1ccc(C)nn1 | -53.3 |
| CN(C)[C@@H]1CCN(S(=O)(=O)c2cn(C)cn2)[C@H]1Cc1cccnc1 | -57.5 |
| Cc1ccc(C(=O)NCc2cc(F)ccc2N2CCCN(C)CC2)o1 | 34.9 |
| CN(C)c1ncc(C2Nc3cc(Cl)ccc3C3=NCCCN32)cn1 (stereo not drawn) | -9.81 |
| O=S1(=O)CCC(CNc2cc(-c3ccccc3)nc3ccnn23)C1 (stereo not drawn) | -47.3 |
| CCN1CCN(S(=O)(=O)c2cc(C)c(C)cc2Br)CC1 | 28.4 |
| CC(C)CN1CCC(NC(=O)c2ccc(F)cc2I)CC1 | 23.2 |
| Cc1ccc(C(=O)N2CCC3(CCN3Cc3ccc(F)cc3)C2)cn1 (stereo not drawn) | -74.2 |
| CCSc1ccccc1C(=O)NCCN1CCC(c2cccs2)CC1 | 30.9 |
| Cn1nc(CN2CCCN(C3CCCC3)CC2)c2c(Cl)cccc21 | 68.9 |
| Cc1c[nH]nc1C1CCCN1Cc1ccncc1 (stereo not drawn) | -8.01 |
| CC(C)n1nc(Cn2cccc2)c2c1CN(Cc1ccoc1)C2 | -92.6 |
| COc1ccccc1NC(=O)CC(C)NCc1scnc1C (stereo not drawn) | -27.4 |
| COc1cccc(CNc2ccc(F)c(Cl)c2)c1O | -117 |
| CC(C)CO[C@H]1CN(S(=O)(=O)c2cn(C)cn2)[C@@H]2CCCO[C@H]12 | -26.7 |
| Cn1nc(CN2CCCC2)c2c1CN(CC1CC1)CC2 | -16.8 |
| CC(C)CN1C[C@@H]2CN(S(=O)(=O)c3cccs3)C[C@@H]2C1=O | -43.6 |
| COC[C@]1(O)CCN(C2CCN(c3ccc(F)c(F)c3)CC2)CC1(C)C | 63.1 |
| CC(C)Nc1nc(N2CCCC2)nc2c1CN(C)CC2 | 48.5 |
| COc1cccc(C(=O)N2CCc3nc(C4CCCN4)ncc3C2)c1 (stereo not drawn) | 4.58 |

| SMILES | INHIBITION [%] |
| --- | --- |
| COc1ccc(OC)c(CNCCc2cc(F)cc3c2OCOC3)c1 | 66.3 |
| CCCn1ccnc1-c1nccn1CCn1cnnc1 | -36 |
| CC(Cn1cccn1)NCCCc1nc(-c2cccs2)no1 (stereo not drawn) | 67.8 |
| CN1CCC(Oc2ccc(-n3ccnc3-c3nccn3C)cc2)CC1 | -33.1 |
| COc1ccccc1C1(CNc2nnc(C)c(C)c2C#N)CCCC1 | 58.4 |
| CN(C)c1nc(N)nc(CN2CCC(c3nc4ccccc4o3)CC2)n1 | 7.31 |
| Cc1cnc(CN2CCOC(Cn3nc(C)cc3C)C2)cn1 (stereo not drawn) | -20.8 |
| Cn1cc(C2CCCN2C(=O)CCCc2ccccn2)cn1 (stereo not drawn) | -94.3 |
| CN(C)C(=O)COc1ccccc1CN1CCCC2(C1)CN(C)C(=O)O2 (stereo not drawn) | -37.9 |
| NCCc1nc(N(Cc2cncs2)C2CC2)c2ccccc2n1 | -30.2 |
| N[C@@H]1CCN(Cc2ccccc2CS(=O)(=O)c2ccccc2)C[C@H]1O | -23.3 |
| CC(C)c1nn(C)c(N(C)C)c1CNCc1cccc2cccnc12 | 67.5 |
| Cc1ncc(CN2CCCC2)c2cc(C(=O)c3ccc(Br)cc3)oc12 | 67.5 |
| CCOC(=O)[C@H]1[C@@H](O)C(=O)N(C)C12CCN(C(=O)c1ccccc1)CC2 | -32.3 |
| c1ccc(SCCN2CCCC(Cn3ccnc3)C2)cc1 (stereo not drawn) | -1.54 |
| CC(C)N(CCNc1nc(C2CCCC2)nc2c1cnn2C)C(C)C | 58.6 |
| Cc1ccc(C(=O)N2CCCC(c3cc(C(F)(F)F)[nH]n3)C2)o1 (stereo not drawn) | -50.8 |
| Cc1cc(C)cc(CN2CCC3(CC2)CC(Nc2ncccn2)CO3)c1 (stereo not drawn) | 60.2 |
| Cc1ncsc1CN1CC[C@H](O)[C@@H](n2cnc3c(N)ncnc32)CC1 | -98.6 |
| Cc1cc(C(=O)NCc2ccnc(N3CCOCC3)c2)c(C)s1 | 50.6 |
